In PubChem BioAssay (Tox21):
Results filed as inconclusive are left out. A call without a number means that no potency is given here. Unmarked numbers belong to inactive results. The source made the active and inactive calls. The call rests on the fitted dose curve.

Assay: cAMP Responsive Elements (CRE) small molecule agonists, cell-based qHTS assay (AID 1963590)
Details: CRE-bla HEK293T, beta-lactamase FRET ratio, 3 h; series mostly up to 92.4 µM
From the text: U.S. Tox21 Program National Center for Advancing Translational Sciences [NCATS] Division of Preclinical Innovation [DPI] U.S. Environmental Protection Agency [EPA] National Institutes of Environmental Health Sciences [NIEHS] National Toxicology Program [NTP] U.S. Food and Drug Administration [FDA] Tox21 Assay Overview: CREB (cyclic-AMP Responsive Element Binding Protein) is a cellular transcription factor. It binds to certain DNA sequences called cAMP Responsive Elements (CRE) and regulates the transcription of the genes. […] This cell line can be used to find agonists/antagonists of the cyclic AMP signaling pathway. The activation of the report gene under culture conditions can be detected by fluorescence intensity. This cell line has been used to screen the Tox21 10K compound library to identify agonists that induce oxidative stress.
Tox21 Assay Protocol Summary: CRE-bla Hek 293T cells were suspended in assay medium (DMEM containing 10% dialyzed FBS, 0.1 mM NEAA, 1 mM sodium pyruvate and 25 mM HEPES) and dispensed at 2,000 cells/5 uL /well into 1536-well black wall/clear bottom plates using a Multidrop Combi (ThermoFisher Scientific, Waltham, MA) dispenser. After the assay plates were incubated at 37 C/5% CO2 for 18 hrs, 23 nL of compounds dissolved in DMSO, positive controls or DMSO only was transferred to the assay plate by a pintool workstation (Kalypsys, San Diego, CA). After the plates were incubated at 37 C/5% CO2 for 3 hrs, 1 uL of LiveBLAzer B/G FRET substrate (Invitrogen, Carlsbad, CA) was added to each well using Bioraptr Flying Reagent Dispenser (FRD, Aurora Discovery, San Diego, CA). The plates were incubated at room temperature for 2 h.

Structure (SMILES) | Potency | activation
NS(=O)(=O)c1cc2c(cc1Cl)NC(C1CC3C=CC1C3)NS2(=O)=O (stereo not given) | inactive | –
CC(=O)c1ccccc1N | inactive | –
CC(C)CCCC(C)N (stereo not given) | inactive | –
O=C(/C=C/c1ccccc1)OCc1ccccc1 | inactive | –
CN(C(=O)c1c(O)c2ccccc2n(C)c1=O)c1ccccc1 | inactive | –
OC1CCCCCCCCCCC1 | inactive | –
CC(C)CC(C)O (stereo not given) | inactive | –
O=C(O[C@@H]1Cc2c(O)cc(O)cc2O[C@@H]1c1cc(O)c(O)c(O)c1)c1cc(O)c(O)c(O)c1 | inactive | –
C1CCCC1 | inactive | –
CC(C)[C@@H]1CC[C@@H](C)CC1=O | inactive | –
CCCCCCCCCCCC(=O)N(C)CC(=O)O | – | -0.74% [at 8.39 µM]
C1CCC2OC2C1 (stereo not given) | inactive | –
Cc1cc(O)cc(C)c1Cl | inactive | –
CC(O)Cn1cnc2c1c(=O)n(C)c(=O)n2C (stereo not given) | inactive | –
O=C(O)CCC(=O)Nc1ccc(S(=O)(=O)Nc2nccs2)cc1 | inactive | –
CCC/C=C/C=O | inactive | –
CCN(CC)c1ccc(C=O)c(O)c1 | inactive | –
O=C(c1ccccc1)C1(O)CCCCC1 | inactive | –
CCCCCCCCC1CCC(=O)O1 (stereo not given) | inactive | –
NS(=O)(=O)c1ccc(N2CCCCS2(=O)=O)cc1 | inactive | –

Structure (SMILES) | Potency | activation
O=C1OC(=O)c2ccccc21 | inactive | –
CCCCCCCC/C=C\CCCCCCCC(N)=O | inactive | –
Nc1cc([N+](=O)[O-])ccc1Cl | inactive | –
CC(C)(N=C=O)c1cccc(C(C)(C)N=C=O)c1 | inactive | –
COc1cc(C=O)ccc1OC(=O)C(C)C | inactive | –
COc1ccc(N)c(OC)c1 | inactive | –
Nc1nc(N)nc(-c2ccccc2)n1 | inactive | –
CNc1ccccc1 | inactive | –
[O-][n+]1ccc(Cl)cc1 | inactive | –
CCCCCCCCCCCCCCCCBr | – | -0.367% [at 19 µM]
CC(=O)OCC(=O)Nc1cc(C#N)cc(NC(=O)COC(C)=O)c1Cl | inactive | –
C=CCn1cc[n+](C)c1 | inactive | –
CCc1cnc(C(=O)O)c(C(=O)O)c1 | inactive | –
O=C(O)CC(=O)O | inactive | –
NCCNCCNCCN | inactive | –
NCc1ccc(S(N)(=O)=O)cc1 | inactive | –
CCN1C(=O)c2ccccc2C1Nc1ccc(OCCN2CCCCC2)cc1 (stereo not given) | inactive | –
CCCCc1ccc(Cl)cc1 | inactive | –
CC[C@]12CCCN3CCc4c(n(c5ccccc45)[C@@](O)(C(=O)OC)C1)[C@@H]32 | inactive | –
CCCCCCOCCOCCO | inactive | –
